Among all 5,500 compounds or so, about 2,000 (36%) were called active. Not shown: some 18% with an inconclusive outcome. Cut-off read from the data, not from the text of the source: active = normalized growth mostly below about 0.91 (no sharp cut-off); inconclusive = no clear call, values can overlap the other calls; inactive = mostly above about 0.92. Some of the results follow.
Assay: chemical genetic growth profiling, strain panel (AID 1159580);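 note: tested at 20 µM; growth read once vehicle control cultures reached saturation at 30 °C; 1 = growth at the plate median or of vehicle wells; lower values mean less growth of the strain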
Conditions: growth OD
[1] = S. cerevisiae deletion strains, locus YNL128W, strain TEP1, stronger effect = lower value
[2] = S. cerevisiae deletion strains, locus YPL241C, strain CIN2, stronger effect = lower value

Measured: normalized growth

Cc1cn([C@H]2C[C@@H](N=[N+]=[N-])[C@@H](CO)O2)c(=O)[nH]c1=O
inactive: S. cerevisiae deletion strains, locus YAL040C, strain CLN3, stronger effect = lower value 1 | S. cerevisiae deletion strains, locus YER002W, strain NOP16, stronger effect = lower value 0.99 | S. cerevisiae deletion strains, locus YMR307W, strain GAS1, stronger effect = lower value 0.999 | [1] 1.01 | S. cerevisiae deletion strains, locus YNL175C, strain NOP13, stronger effect = lower value 0.983 | S. cerevisiae deletion strains, locus YNL197C, strain WHI3, stronger effect = lower value 1 | S. cerevisiae deletion strains, locus YNL224C, strain SQS1, stronger effect = lower value 0.974 | S. cerevisiae deletion strains, locus YOR083W, strain WHI5 (second series), stronger effect = lower value 1.02 | [2] 0.995

CC(C)c1nc2ccccc2[nH]1
inactive: S. cerevisiae deletion strains, locus YAL013W, strain DEP1, stronger effect = lower value 1.01 | S. cerevisiae deletion strains, locus YBR229C, strain ROT2, stronger effect = lower value 1.03 | S. cerevisiae deletion strains, locus YCL061C, strain MRC1, stronger effect = lower value 1.01 | S. cerevisiae deletion strains, locus YDL101C, strain DUN1, stronger effect = lower value 1.03 | S. cerevisiae deletion strains, locus YDL134C, strain PPH21, stronger effect = lower value 1.02 | S. cerevisiae deletion strains, locus YDR150W, strain NUM1, stronger effect = lower value 0.993 | S. cerevisiae deletion strains, locus YEL061C, strain CIN8, stronger effect = lower value 1.01 | S. cerevisiae deletion strains, locus YGR078C, strain PAC10, stronger effect = lower value 1.01 | S. cerevisiae deletion strains, locus YHR030C, strain SLT2, stronger effect = lower value 1.02 | S. cerevisiae deletion strains, locus YHR087W, strain rtc3, stronger effect = lower value 1.03 | S. cerevisiae deletion strains, locus YJR043C, strain POL32, stronger effect = lower value 1 | S. cerevisiae deletion strains, locus YJR075W, strain HOC1, stronger effect = lower value 1.02 | S. cerevisiae deletion strains, locus YLR039C, strain RIC1, stronger effect = lower value 1.01 | S. cerevisiae deletion strains, locus YLR058C, strain SHM2 (second series), stronger effect = lower value 1.01 | S. cerevisiae deletion strains, locus YLR085C, strain ARP6, stronger effect = lower value 1.03 | S. cerevisiae deletion strains, locus YLR262C, strain YPT6, stronger effect = lower value 1 | S. cerevisiae deletion strains, locus YML094W, strain GIM5, stronger effect = lower value 1.01 | S. cerevisiae deletion strains, locus YMR219W, strain ESC1, stronger effect = lower value 1.01 | S. cerevisiae deletion strains, locus YMR263W, strain SAP30, stronger effect = lower value 1.02 | [1] 1.01 | S. cerevisiae deletion strains, locus YNL153C, strain GIM3, stronger effect = lower value 1.01 | S. cerevisiae deletion strains, locus YNL298W, strain CLA4 (second series), stronger effect = lower value 1 | S. cerevisiae deletion strains, locus YNL322C, strain KRE1, stronger effect = lower value 1.02 | S. cerevisiae deletion strains, locus YNR030W, strain Alg12, stronger effect = lower value 1.01 | S. cerevisiae deletion strains, locus YOL006C, strain TOP1, stronger effect = lower value 1 | S. cerevisiae deletion strains, locus YPL055C, strain LGE1, stronger effect = lower value 1.04 | [2] 1 | S. cerevisiae deletion strains, locus YPR135W, strain CTF4, stronger effect = lower value 1.05 | S. cerevisiae strains, strain wild type, stronger effect = lower value 1.01
